# A selection: hits, their analogues and other compounds. The true share with any hit is near 2.1%.
# M18AAP inhibitor – PfM18AAP inhibitors, malaria aminopeptidase, primary screen, biochemical, QFRET, recombinant enzyme | M18 aspartyl aminopeptidase (Plasmodium falciparum 3D7) | H-Glu-NHMec fluorogenic cleavage | inhibition, % at 7.35 µM | 290,000 compounds, 1.2% hits | AID 1822, 2009;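 active = inhibition above the campaign mean inhibition over all tested compounds plus 3 SD, cut at about 28% in these data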;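 note: 0% = plate median of test compound wells and 100% = 2 mM ZnCl2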
# Rin1-Abl PPI inh – inhibitors of Rin1-Abl protein binding, primary screen, biochemical, TR-FRET. 360,000 compounds, 0.4% hits. Tyrosine-protein kinase ABL1 (Homo sapiens) + Ras and Rab interactor 1 (Homo sapiens), …. inhibition, % at 7.35 µM; in the data active = inhibition above about 5%, passing the limit was not always enough
# Calb FLC – C. albicans growth inhibition with fluconazole, primary screen, CaCi-2 strain, Alamar Blue fluorescence | growth inhibition, % (concentration not given with the values) | C. albicans CaCi-2 (fluconazole-resistant clinical isolate) + fluconazole, 48 h | 300,000 compounds, 0.57% hits | AID 1979, 2009;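 active = growth inhibition above about 58% in most replicates, limit read from the data, passing the limit was not always enough; inconclusive = exactly half the replicates above a set limit; inactive = most replicates below a set limit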;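 note: all wells also contain fluconazole at 8 µg/ml as a sub-toxic cotreatment; 0% = median of DMSO wells and 100% = median of geldanamycin control wells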
# CTSL1 counter – Fasciola hepatica cathepsin L1 inhibitors, primary screen, counter-screen for PFM18AAP inhibitor project, biochemical, QFRET, fluorogenic peptide substrate; inhibition, % at 5.96 µM; AID 1906, 2009; 300,000 compounds, 0.49% hits; recombinant F. hepatica cathepsin L1, Z-Leu-Arg-MCA fluorescence;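 active = inhibition above the mean of all tested compounds plus 3 SD, set per screening campaign, cut at about 17% in these data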;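 note: 0% = plate median of test compound wells and 100% = 1 µM Z-Phe-Ala-diazomethylketone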
# The depositor's hits bear a star; ? = inconclusive; / = no result shown.
SMILES,M18AAP inhibitor,Rin1-Abl PPI inh,Calb FLC,CTSL1 counter
CCCCCOCC1CC(C/C(C)=N/NC(N)=S)C(=O)O1 (centres undefined),16,1,-9,18*
CCc1cc(C(=O)NC2CCCc3c2cnn3-c2cccc(C)c2C)n(C)n1 (centres undefined),-1,/,91*,1
CCN1CCN(C(=S)c2ccc(SC)cc2)CC1,31*,-5,-15,-5
COc1cccc2[nH]c3ccccc3c(=O)c12,5,-4,4,2
CCOc1ccc(N2CC(C(=O)Nc3ccncc3)CC2=O)cc1 (centres undefined),-6,1,-5,3
Cc1ccccc1OCc1nc2ccccc2c(=O)n1/N=C/c1c[nH]c2ccccc12,4,-3,-16,4
CC1(C)NC(=O)N(CC(=O)N2CCN(S(=O)(=O)c3ccccc3C(F)(F)F)CC2)C1=O,/,-3,/,/
CC(=O)Nc1cccc(NC(=O)Nc2cccc(Cl)c2C)c1,-1,5,-3,1
COc1ccc2cc(/C(C)=N/NC(=S)Nc3cc(S(=O)(=O)N4CCOCC4)ccc3N3CCOCC3)ccc2c1,30*,/,-10,1
O=S(=O)(NC1CCN(S(=O)(=O)c2c(F)cccc2F)C1)c1ccc2c(c1)OCCO2 (centres undefined),/,0,/,/
C#CCOCCOCCOCCNc1nc(N2CCN(C(=O)CCCCCCCCCCNC(=O)[C@@H](CCSC)n3cc(CCO)nn3)CC2)nc(N2CCN(C(=O)CCCCCCCCCCNC(=O)[C@H]([C@@H](C)CC)n3cc(CCCCN=C(N)N)nn3)CC2)n1,/,24*,/,6
Cc1cccc(C(=O)Nc2ccc(C(=O)c3ccncc3)cc2)c1,/,-3,/,/
CCCOc1cccc(C(=O)N/N=C/c2coc3ccccc3c2=O)c1,18,2,108*,/
O=C(CC12CC3CC(CC(C3)C1)C2)NCc1ccncc1,-14,6,-2,17*
COc1ccc(-c2nc(CN3CCN(c4cc(C)nc(C)c4)CC3)c(C)o2)c2ccccc12,2,-5,84*,-1
O=C(O)c1ccccc1NS(=O)(=O)c1ccc(NNC(=S)Nc2ccc(OC(F)F)cc2)c([N+](=O)[O-])c1,44*,-2,24,/
Cc1cc2c(C)nc(N/N=C/c3ccc([N+](=O)[O-])cc3)nc2o1,30*,-3,-1,0
Cc1noc(C)c1COc1ccccc1C(=O)N1CCN(S(=O)(=O)c2ccc(C(C)C)cc2)CC1,/,3,/,/
COc1ccccc1C(=O)NC(=O)CSc1ccc(C)c(C)c1,/,0,/,/
Cc1ccc(/C=C/C(=O)NC2CCCCCCC2)o1,-35,-1,-7,74*
COc1cc(CNc2nnnn2C)cc(OC)c1OC,2,1,-5,-7
C#CCOCCOCCOCCNc1nc(N2CCN(C(=O)CCCCCCCCCCNC(=O)[C@H](CCCCN)n3cc(C)nn3)CC2)nc(N2CCN(C(=O)CCCCCCCCCCNC(=O)[C@@H]([C@H](C)CC)n3cc(CCCCCN)nn3)CC2)n1,/,12*,/,3
N/C(CSc1ccc(Cl)cc1)=N\NC(=O)c1ccncc1,-5,6,9,20*
CCN(CC)S(=O)(=O)c1ccc(C)c(NC(=O)COC(=O)c2ccc(C)c(S(=O)(=O)N3CCOCC3)c2)c1,8,-4,10,-5
S=C(NCc1ccco1)Nc1ccccn1,10,2,-2,-6
SMILES,M18AAP inhibitor,Rin1-Abl PPI inh,Calb FLC,CTSL1 counter
COc1ccc(OC)c(-n2c(CNC3CCN(Cc4ccccc4)CC3)nc3ccccc3c2=O)c1,7,0,1,-1
CN(C)c1ccc(/C=C/c2ccc3ccccc3[n+]2C)cc1,4,-45,103*,1
COc1cccc(NC(=S)Nc2ccc(O)cc2)c1,35*,1,-6,0
CC(C)(C)c1nnc(N/N=C/c2ccccc2O)n(N)c1=O,52*,-4,-31,-2
Cc1cc(Br)ccc1N=C1NC(=O)CS1,30*,1,-17,-4
CC(C)CN(C(=O)COC(=O)CNC(=O)c1ccccc1F)C1CCS(=O)(=O)C1 (centres undefined),0,0,107*,-7
Nc1c(C(=O)NCc2ccco2)c2nc3ccccc3nc2n1CCc1ccc(F)cc1,21,15*,5,4
CS(=O)(=O)c1ccccc1C(=O)NC1CCCc2ccccc21 (centres undefined),-3,2,-6,21*
COc1cc2cnc(-c3ccccc3)c(-c3ccc(C(F)(F)F)cc3)c2cc1OC,/,1,/,/
O=C(Nc1nc2c(Cl)cccc2s1)c1ccc(Br)o1,0,2,54*,1
Cc1c(CCOC(=O)CC23CC4CC(CC(C4)C2)C3)sc[n+]1CC(=O)c1ccccc1,3,4,56,-7
Cc1ccc(C2CC2C(=O)NNC(=S)Nc2cccc(C)c2)cc1 (centres undefined),1,4,?,-1
Cc1cccc(-n2ccnc2CN2CCC(CO)(Cc3ccccc3)CC2)c1,8,-1,-16,-3
O=c1c2cc(Br)ccc2nc(-c2ccccc2)n1O,4,-1,100*,1
COc1ccc(CCNC(=O)COC(=O)C2COc3ccccc3O2)cc1 (centres undefined),/,5,/,/
O=C(NCCS(=O)(=O)N1CCN(c2cccc(Cl)c2)CC1)c1ccco1,/,0,9,2
CC1(C)Cc2c(C#N)c(N)n(-c3ccccc3)c(=S)c2CO1,-3,-5,-30,-1
CCn1ncc(Br)c1C(=O)Nc1c(C)nn(Cc2c(F)c(F)c(F)c(F)c2F)c1C,-6,1,0,/
O=C(Cn1sc2ccccc2c1=O)Nc1ccccc1,/,-6,/,/
COCCCN1C(=O)C(CC(=O)NCCN2CCOCC2)CC(C(=O)N(C)C)=C1C (centres undefined),/,2,/,/
CCCCCCCn1c2c(c(=N)c3ccccc31)CCC2,-2,1,81*,6
O=C(c1cc(COc2ccc(F)cc2Cl)on1)N1CCCCC1c1cccnc1 (centres undefined),7,6,9,1
CCOC(=O)c1ccc(NC(=O)Cn2ncc(Cl)c(Cl)c2=O)cc1,4,5,64,-1
O=C1/C(=C\c2cccnc2)SC(=S)N1C1CCS(=O)(=O)C1 (centres undefined),18,-5,91*,-1
COc1ccc(NC(=O)CC2Sc3ncnn3C2=O)cc1 (centres undefined),15,-4,-10,0
SMILES,M18AAP inhibitor,Rin1-Abl PPI inh,Calb FLC,CTSL1 counter
CC(NS(=O)(=O)c1ccccc1)C(c1cccs1)N1CCOCC1 (centres undefined),-6,-2,0,79*
CC(=O)Oc1ccc(C(=O)Nn2cnnc2)cc1,15,-1,-2,-4
C[C@H]1CCCCO[C@@H](CN(C)S(=O)(=O)c2ccc(Cl)cc2)[C@@H](C)CN([C@@H](C)CO)C(=O)c2cc(NS(=O)(=O)c3ccccc3)ccc2O1,/,-2,/,/
COc1cccc(/C=N/Nc2nccnc2Cl)c1O,24,-7,106*,/
CC(C)(C)Cc1c(-c2cccc(Br)c2)nc2ccc(Cl)cn12,/,2,/,/
CC1=CCC(/C=N\Nc2nnc3c(n2)[nH]c2ccccc23)CC1 (centres undefined),36*,/,-18,2

# Source: PubChem BioAssay
